# Source: the supplement of paper PMC4683952
# Structures can show the parent of a compound that is named as a salt. Hit rate of the full screen: of about 1,200 compounds, about 50 (4%) showed activity. No stated cut-off is given here; in the data, all actives reach 1.3 or more but so do some inactives. The full list was thinned out, with actives kept by preference.
# System: Lgr5 (MarsCy1-Lgr5-EGFP, U2OS)
# Assay: cell-surface Lgr5 expression (SCi1 fluorescence, background-subtracted) relative to WT DMSO (fold of DMSO control); higher = more Lgr5 at the plasma membrane, active = hit call of the paper
# Conditions: U2OS MarsCy1-Lgr5-EGFP stable; treatment time: overnight; 16 µM; library: Johns Hopkins Clinical Compound Library
row,Compound,cell-surface Lgr5 expression
1,"Nc1nc(Cl)nc2c1ncn2[C@H]1C[C@H](O)[C@@H](CO)O1 [Cladribine (2-chloro,2-deoxyadenosine)]",0.832 (inactive)
2,O=c1[nH]c(=O)n([C@H]2C[C@H](O)[C@@H](CO)O2)cc1F [Floxuridine (5-fluorodeoxyuridine)],0.664 (inactive)
3,Nc1ncn([C@H]2C[C@H](O)[C@@H](CO)O2)c(=O)n1 [Decitabine (5-aza-2-deoxycytidine)],1.47 (active)
4,CCN(CC)CC#CCOC(=O)C(O)(c1ccccc1)C1CCCCC1 (stereo not drawn) [Oxybutynin chloride],0.687 (inactive)
5,CCC(C(=O)OCCN(CC)CC)c1ccccc1 (stereo not drawn) [Butetamate (Butethamate)],1.2 (inactive)
6,CCN(CC)CCOCCOC(=O)C(CC)(CC)c1ccccc1 [Oxeladin citrate salt],1.48 (active)
7,Cc1cc(/C=C/c2ccc3cc(N(C)C)ccc3[n+]2C)c(C)n1-c1ccccc1 [Pyrvinium pamoate],1.09 (inactive)
8,"C[Se]CCC(N)C(=O)O [Seleno-D, L-methionine]",1.08 (inactive)
9,CC(=O)[C@H]1CC[C@H]2[C@@H]3C[C@H](C)C4=CC(=O)CC[C@]4(C)[C@H]3[C@@H](O)C[C@]12C [Medrysone (6-alpha-Methyl-11-beta-Hydroxyprogesterone)],1.27 (inactive)
10,C[C@]12CCC(=O)C=C1CC[C@@H]1[C@@H]2[C@@H](O)C[C@@]2(C)[C@H]1CC[C@]2(O)C(=O)COC(=O)CCC(=O)O [Hydrocortisone hemisuccinate monohydrate],1.36 (active)
11,CC(=O)O[C@]1(C(C)=O)CC[C@H]2[C@@H]3CCC4=CC(=O)CC[C@]4(C)[C@H]3CC[C@@]21C [Hydroxyprogesterone acetate (17alpha-Acetoxyprogesterone)],1.21 (inactive)
12,CC(=O)[C@H]1CC[C@H]2[C@@H]3CCC4=CC(=O)CC[C@]4(C)[C@H]3CC[C@]12C [Progesterone],1.16 (inactive)
13,CC(=O)OCC(=O)[C@H]1CC[C@H]2[C@@H]3CCC4=CC(=O)CC[C@]4(C)[C@H]3CC[C@]12C,1.01 (inactive)
14,CC1(C)O[C@@H]2C[C@H]3[C@@H]4C[C@H](F)C5=CC(=O)CC[C@]5(C)[C@H]4[C@@H](O)C[C@]3(C)[C@]2(C(=O)CO)O1,1.55 (active)
15,CCCCCC(=O)O[C@]1(C(C)=O)CC[C@H]2[C@@H]3CCC4=CC(=O)CC[C@]4(C)[C@H]3CC[C@@]21C [Progesterone caproate (17alpha-hydroxyprogesterone)],1.05 (inactive)
16,CC1(C)O[C@@H]2C[C@H]3[C@@H]4C[C@H](F)C5=CC(=O)C=C[C@]5(C)[C@H]4[C@@H](O)C[C@]3(C)[C@]2(C(=O)CO)O1 [Flunisolide],1.47 (active)
17,C[C@]12CCC(=O)C=C1CC[C@@H]1[C@@H]2[C@@H](O)C[C@]2(C=O)[C@@H](C(=O)CO)CC[C@@H]12 [Aldosterone],1.55 (active)
18,CC(=O)[C@@]1(O)CC[C@H]2[C@@H]3C[C@H](C)C4=CC(=O)CC[C@]4(C)[C@H]3CC[C@@]21C [6α-Methyl-17α-hydroxy-progesterone (Medroxyprogesterone)],1.45 (inactive)
19,CCCCCC(=O)O[C@]1(C(C)=O)CC[C@H]2[C@@H]3CCC4=CC(=O)CC[C@]4(C)[C@H]3CC[C@@]21C,1.11 (inactive)

row,Compound,cell-surface Lgr5 expression
1,NCCCC(N)(C(=O)O)C(F)F (racemic),1.18 (inactive)
2,[Br-].[K+] [Potassium bromide],0.93 (inactive)
3,CCOC(=O)[C@H](CCc1ccccc1)N[C@H]1CCc2ccccc2N(CC(=O)O)C1=O [Benazepril hydrochloride],0.872 (inactive)
4,O=S(=O)(O)CCS [Mesna (2-Mercaptoethanesulfonic acid)],0.844 (inactive)
5,O=S(=O)(O)CCS [Mesna (2-Mercaptoethane Sulfonic Acid Sodium Salt)],0.815 (inactive)
6,O=P([O-])(O)O.[Na+] [Sodium phosphate monobasic],1.11 (inactive)
7,[Na+].[O]=[Bi](=[O])[O-] [Sodium bismuthate],0.965 (inactive)
8,"CC1=C(C/C=C(\C)CCC[C@H](C)CCC[C@H](C)CCCC(C)C)C(=O)c2ccccc2C1=O [Vitamin K1 (Phylloquinone, phytonadione)]",0.865 (inactive)
9,NS(=O)(=O)c1cc2c(cc1C(F)(F)F)NC(Cc1ccccc1)NS2(=O)=O (stereo not drawn) [Bendroflumethiazide],1.02 (inactive)
10,"CCCC(O)C(CC)CO (stereo not drawn) [Ethohexadiol (2-Ethyl-1,3-hexanediol)]",1.04 (inactive)
11,Clc1ccc(CO/N=C(\Cn2ccnc2)c2ccc(Cl)cc2Cl)c(Cl)c1 [Oxiconazole nitrate],0.871 (inactive)
12,O=[N+]([O-])c1ccc(/C=N/O)o1 [Nifuroxime],0.992 (inactive)
13,O.[Al+3].[Al+3].[Cl-].[OH-].[OH-].[OH-].[OH-].[OH-] [Aluminum chlorohydrate],0.754 (inactive)
14,Cc1onc(-c2ccccc2)c1C(=O)N[C@@H]1C(=O)N2[C@@H]1SC(C)(C)[C@@H]2C(=O)O [Oxacillin],0.726 (inactive)
15,CC1(C)O[C@@H]2C[C@H]3[C@@H]4CCC5=CC(=O)C=C[C@]5(C)[C@H]4[C@@H](O)C[C@]3(C)[C@]2(C(=O)CO)O1,1.44 (active)
16,C[C@H]1C[C@@H]2[C@H]([C@@H](O)C[C@@]3(C)[C@H]2CC[C@]3(O)C(=O)CO)[C@@]2(C)C=CC(=O)C=C12 [Methylprednisolone (6-alpha-Methylprednisolone)],1.12 (inactive)
17,C[C@]12C=CC(=O)C=C1CC[C@@H]1[C@@H]2[C@@H](O)C[C@@]2(C)[C@H]1CC[C@]2(O)C(=O)COP(=O)(O)O [Prednisolone sodium phosphate],1.25 (inactive)
18,CCC(=O)[C@@]1(C)[C@H](C)C[C@H]2[C@@H]3CCC4=CC(=O)C=C[C@]4(C)[C@H]3[C@@H](O)C[C@@]21C [Rimexolone],1.39 (active)
19,"C[C@]12C=CC(=O)C=C1CC[C@@H]1[C@@H]2[C@@H](O)C[C@@]2(C)[C@H]1CC[C@]2(O)C(=O)COP(=O)(O)O [Prednisolone 21-phosphate, disodium salt]",1.41 (active)
